Data on 31 compounds can be found in PubChem BioAssay AID624046 (National Center for Advancing Translational Sciences (NCATS), 2012).

Inconclusive results are not listed. Activity calls are given as the source filed them. The call rests on the fitted dose curve; in most records, active means well fitted inhibition curve with a large enough effect; inconclusive means small, poorly fitted or top-dose-only effect; inactive means flat fitted curve, though single readings scatter.

The target in the test is Dual specificity tyrosine-phosphorylation-regulated kinase 1B (Homo sapiens) (UniProt Q9Y463). Description: Reaction Biology data for inhibitors of DYRK1B: Probe SAR. The following applies: Reaction Biology DYRK1B kinase assay, 10 uM ATP; series mostly up to 10 µM. The source says: Alternative splicing of pre-mRNAs plays a major role in the regulation of eukaryotic gene expression. Alternative splicing is now thought to be one of the primary reasons for the complexity of higher organisms leading to an average of three protein isoforms per gene. Aberrant splicing can lead to a number of diseases and is known to play a role in rare genetic diseases such as progeria syndrome. Hutchinson-Gilford Progeria Syndrome (HGPS) is a pediatric premature aging disease caused by a spontaneous mutation in the lamin A/C (LMNA) gene due to a single point mutation in the lamin A gene effecting 1 in 4 million people. To identify both specific splicing modulators of the lamin A gene as well as general splicing modulators, a cell-based HTS assay was developed using a minigene reporter system (AIDs, 1459 & 1487). […] This AID summarizes the characterization of lead compounds in Dyrk1b. NIH Molecular Libraries Probe Production Centers Network [MLPCN] NIH Chemical Genomics Center [NCGC] MLPCN Grant: MH084827 Assay Submitter (PI): Tom Misteli
Chain of Dual specificity tyrosine-phosphorylation-regulated kinase 1B (Homo sapiens) (Q9Y463 whole entry, looked up, canonical isoform): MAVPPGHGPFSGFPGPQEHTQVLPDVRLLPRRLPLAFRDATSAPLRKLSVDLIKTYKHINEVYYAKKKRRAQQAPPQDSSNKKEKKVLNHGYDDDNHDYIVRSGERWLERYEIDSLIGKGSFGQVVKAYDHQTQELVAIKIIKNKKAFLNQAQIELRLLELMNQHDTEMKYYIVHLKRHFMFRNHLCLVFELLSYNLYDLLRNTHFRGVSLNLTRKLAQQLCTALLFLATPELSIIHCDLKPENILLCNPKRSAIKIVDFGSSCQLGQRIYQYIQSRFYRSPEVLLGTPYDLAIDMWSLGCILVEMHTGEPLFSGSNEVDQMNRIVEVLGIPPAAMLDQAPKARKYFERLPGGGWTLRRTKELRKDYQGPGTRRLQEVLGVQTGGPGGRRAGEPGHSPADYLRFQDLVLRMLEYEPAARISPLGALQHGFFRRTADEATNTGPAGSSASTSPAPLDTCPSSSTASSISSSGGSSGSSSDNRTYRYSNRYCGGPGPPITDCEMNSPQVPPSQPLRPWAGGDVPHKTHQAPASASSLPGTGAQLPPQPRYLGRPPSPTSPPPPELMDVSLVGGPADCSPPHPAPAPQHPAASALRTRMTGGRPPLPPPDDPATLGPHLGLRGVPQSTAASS
Compound IC50s were determined at Reaction Biology (http://www.reactionbiology.com) with ten concentration points starting at 10 uM in the assay using a 3-fold dilution series. The control compound staurosporine was also tested in the 10-dose IC50 mode with the same 3-fold serial dilution, again starting at 10 uM. All kinase reactions were performed using 10 uM ATP in the assay. 100% activity was taken from kinase reactions with DMSO alone (the vehicle used for compound stock solutions).
As for `c1cncc(CNc2ncncc2-c2ccc3c(c2)OCO3)c1`, the Potency result is “inactive”. As for `Cc1nc(CN(C)c2ncnc3ccc(-c4ccc5c(c4)OCO5)cc23)cs1`, the figure is 16.4 nM (active). For `Brc1ccc(CNc2nccc(-c3ccc4c(c3)OCO4)n2)cc1Br` the value was 112 nM (active); for `COc1ccc(-c2ccnc(NCc3ccc(Cl)cc3)n2)cc1`, 871 nM (active); for `COc1ccc(-c2ccnc(NCc3ccc(Cl)c(Cl)c3)n2)cc1OC`, “inactive”. For `COc1ccc(-c2ccnc(NCc3ccc(Cl)c(Cl)c3)n2)cc1` the value was 411 nM (active); for `Cc1c(-c2ccnc(NCc3ccc(Cl)cc3)n2)sc(=O)n1C`, 51.6 nM (active); for `c1cncc(CNc2nccc(-c3ccc4c(c3)OCO4)n2)c1`, 12 nM (active). In the case of `COc1cccc(-c2ccnc(NCc3ccc(Cl)cc3)n2)c1`, the Potency was 6780 nM (active). Consider `c1nc(NCC2CCCO2)c2cc(-c3ccc4c(c3)OCO4)ccc2n1` (stereo unspecified), for which the Potency was 141 nM (active). Consider `Clc1cc(Cl)cc(CNc2nccc(-c3ccc4c(c3)OCO4)n2)c1`, for which the Potency is 7.1 nM (active).

For `Clc1ccc(CNc2nccc(-c3ccc4cn[nH]c4c3)n2)cc1Cl`, the Potency is 599 nM (active). For `Clc1cc(Cl)cc(CNc2ncncc2-c2ccc3c(c2)OCO3)c1` the value was 1160 nM (active). As for `Clc1ccc(Nc2nccc(-c3ccc4c(c3)OCO4)n2)cc1`, the Potency was 884 nM (active). For `Cc1nc(CN(C)c2ncnc3ccc(-c4ccc5[nH]ncc5c4)cc23)cs1` the value was 89.5 nM (active); for `FC(F)(F)c1cccc(Nc2nccc(-c3ccc4c(c3)OCO4)n2)c1`, 18.1 nM (active); for `Clc1ccc(CNc2nccc(-c3ccc4[nH]ncc4c3)n2)cc1Cl`, 125 nM (active).

On to `FC(F)(F)c1cc(Br)cc(Nc2nccc(-c3ccc4c(c3)OCO4)n2)c1`, for which the Potency is 137 nM (active). In the case of `c1cncc(CNc2ccnc(-c3ccc4[nH]ncc4c3)n2)c1`, the Potency was 178 nM (active). As for `Clc1ccc(CNc2nccc(-c3ccc4c(c3)OCO4)n2)cc1Cl`, the figure is 37.8 nM (active).

As to `O=[N+]([O-])c1cc(Nc2nccc(-c3ccc4c(c3)OCO4)n2)cc(C(F)(F)F)c1`, the Potency was 27 nM (active). As for `Cc1nc(CNc2ncnc3ccc(-c4ccc5c(c4)OCO5)cc23)cs1`, the figure is 176 nM (active); as for `Brc1cc(Br)cc(CNc2nccc(-c3ccc4c(c3)OCO4)n2)c1`, 18.2 nM (active). For `c1cncc(CNc2ccnc(-c3ccc4cn[nH]c4c3)n2)c1` the value was 829 nM (active); for `COc1cccc(-c2ccnc(NCc3ccc(Cl)c(Cl)c3)n2)c1`, “inactive”; for `Clc1ccc(CNc2ccnc(-c3ccc4[nH]ncc4c3)n2)cc1Cl`, 514 nM (active). For the compound `Clc1ccc(CNc2ncncc2-c2ccc3c(c2)OCO3)cc1Cl`, the Potency result is “inactive”. For `Clc1ccc(CNc2nccc(-c3ccc4c(c3)OCCO4)n2)cc1Cl` the value was 54.8 nM (active). As for `c1cc(-c2ccc3c(c2)OCO3)nc(Nc2ccc3c(c2)OCO3)n1`, the figure is 41.9 nM (active); as for `Cc1c(-c2ccnc(NCc3cccnc3)n2)sc(=O)n1C`, 31.1 nM (active). As for `c1cncc(CNc2nccc(-c3ccc4[nH]ncc4c3)n2)c1`, the figure is 92.9 nM (active).
